# Data as given in PubChem BioAssay (NCATS).
# Unmarked numbers belong to inactive results. Records with an inconclusive call do not appear. Where a call stands in place of a potency, no number is given. Activity calls are given as the source filed them. The call rests on the fitted dose curve; in most records, active means well fitted curve in the direction sought with a large enough effect; inconclusive means small, poorly fitted or top-dose-only effect, or another doubt; inactive means no such curve, though single readings can be large; an effect the other way counts as inactive or inconclusive.
# What was measured:
# [1] = test system: Zika virus NS2B-NS3 protease (linked construct); test: Primary screen NINDS Rhodamine qHTS for Zika virus inhibitors (AID 1347160); further: nearly all actives have a fitted effect of over 55% in size
# In short: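 Percent inhibition, normalized to uninhibited and enzyme-free controls, is fitted to a 4-parameter Hill equation. Fluorescence change comes from a 15-min cleavage of 1.5 microM bis-peptide Rhodamine110 substrate by 25 nM linked NS2B-NS3 at room temperature.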
# [2] = qHTS to identify inhibitors of the type 1 interferon - major histocompatibility complex class I in skeletal muscle: primary screen against the NCATS Pharmaceutical Collection (AID 1347407);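 further: luminescence of HiBiT knocked into endogenous HLA-B as interferon-induced MHC class I level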; further: potency means the concentration at half of the fitted maximal effect
# In short: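 A qHTS format is used: 8-point, 1:5 compound series with 46 uM top final concentration, applied alongside 4 ng/ml IFN-beta to HLA-B*08:01-HiBiT knock-in myoblasts. Luminescence is measured after 24 h treatment.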
# [3] = Vero cells viability qHTS for Zika virus inhibitors (AID 1347167)
# In short: (§1)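 Counter-screen for cytotoxicity of hits from NS2B-NS3 protease qHTS. Overnight-attached cells (2.5 x 10^5 cells/mL, DMEM/4% FBS) were dosed in titration, incubated 24 to 48 hours, then assayed by CellTiter Glo.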
# [4] = HepG2 cells viability qHTS for Zika virus inhibitors (AID 1347168)
# In short: as §1
# [5] = Tertiary RLuc qRT-PCR qHTS assay for Zika virus inhibitors (AID 1347169); further: top concentration of the series differs between compounds; nearly all actives have a fitted effect of over 55% in size
# In short: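 Inhibition of ZIKV-RLuc replication in Vero cells, read as Renilla luminescence 1-1.5 hrs after live-cell substrate addition, following 48-72 hrs infection at MOI 1-2 in presence of compound.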
# [6] = qHTS to identify inhibitors of the type 1 interferon - major histocompatibility complex class I in skeletal muscle: primary screen against the NCATS LOPAC collection (AID 1347405);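 further: lytic HiBiT luminescence reporting HLA-B protein level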; further: potency means the concentration at half of the fitted maximal effect
# In short: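 CRISPR-engineered immortalized human myoblasts (C25cl48) with HiBiT fused to endogenous HLA-B*08:01, stimulated with 4 ng/ml IFN-beta. LOPAC compounds tested as a 7-point 1:4.3 titration (top 46 uM final), 24 h at 37 C; lytic HiBiT luminescence read.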
# [7] = qHTS for inhibitors of adenylyl cyclases using a fission yeast platform: a pilot screen against the NCATS LOPAC library (AID 1347410)
# In short: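 Inhibition of GNAS-stimulated AC9 activity in S. pombe was inferred from derepression of a PKA-repressed fbp1-GFP reporter, measured as cytometric fluorescence after 18 h at 30C with compounds at up to 57 µM.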
smiles,measurement,setting,value
CCOC(CN1CCN(CC(C)C(=O)c2ccccc2)CC1)c1ccccc1 (stereo not drawn),Potency,[1],inactive
same,Potency,[2],inactive
N[C@H](C(=O)O)c1ccc(O)cc1,Potency,[3],inactive
same,outcome,[4],inactive
same,Potency,[5],inactive
same,Potency,[2],inactive
O=C1Nc2ccc(Cl)cc2[C@@](C#CC2CC2)(C(F)(F)F)O1,Potency,[1],inactive
same,Potency,[2],inactive
CCOC(=O)[C@H](CCc1ccccc1)N[C@@H](C)C(=O)N1C(=O)N(C)C[C@H]1C(=O)O,Potency,[1],inactive
same,Potency,[2],inactive
CC(C)c1c(C(=O)Nc2ccccc2)c(-c2ccccc2)c(-c2ccc(F)cc2)n1CC[C@@H](O)C[C@@H](O)CC(=O)O,Potency,[1],inactive
same,Potency,[6],inactive
same,Potency,[2],inactive
same,outcome,[7],inactive
C#CCN(C)Cc1ccccc1,Potency,[6],inactive
same,Potency,[2],inactive
same,outcome,[7],inactive
NC1CCN(c2cccc(Cl)n2)CC1,Potency,[2],inactive
CNCC(O)c1ccc(O)c(O)c1 (stereo not drawn),Potency,[6],inactive
same,Potency,[2],inactive
same,outcome,[7],inactive
CNCCCC1c2ccccc2C=Cc2ccccc21,Potency,[6],inactive
same,Potency,[2],inactive
same,outcome,[7],inactive
N=c1c[n+](N2CCOCC2)[n-]o1,Potency,[6],inactive
same,outcome,[7],inactive
C[C@]12C[C@H](O)[C@H]3[C@@H](CCC4=CC(=O)CC[C@@]43C)[C@@H]1CC[C@@H]2C(=O)CO,Potency,[6],inactive
same,Potency,[2],inactive
same,outcome,[7],inactive
CC(=O)c1ccc2c(c1)N(CCCN(C)C)c1ccccc1S2,Potency,[6],inactive
same,Potency,[2],inactive
same,outcome,[7],inactive
CC(=O)OCC(=O)[C@@]1(O)CC[C@H]2[C@@H]3CCC4=CC(=O)CC[C@]4(C)[C@H]3C(=O)C[C@@]21C,Potency,[6],inactive
same,Potency,[2],inactive
same,outcome,[7],inactive
O=C1N=C(O)CN1/N=C/c1ccc(-c2ccc([N+](=O)[O-])cc2)o1,Potency,[6],inactive
same,Potency,[2],inactive
same,outcome,[7],inactive
C[C@](N)(Cc1ccc(O)cc1)C(=O)O,Potency,[6],inactive
same,"activity change, negative = inhibition",[2],-0.196% [at 3.83 µM]
same,outcome,[7],inactive
CC1=C(CC(=O)O)c2cc(F)ccc2/C1=C\c1ccc(S(C)(=O)=O)cc1,Potency,[6],inactive
same,Potency,[2],inactive
same,outcome,[7],inactive
CC(CN1c2ccccc2Sc2ccccc21)N(C)C (stereo not drawn),Potency,[6],inactive
same,Potency,[2],inactive
same,outcome,[7],inactive
CC(CN(C)C)CN1c2ccccc2CCc2ccccc21 (stereo not drawn),Potency,[6],inactive
same,Potency,[2],inactive
same,outcome,[7],inactive
C[C@H](NC(CCc1ccccc1)C(=O)O)C(=O)N1CCC[C@H]1C(=O)O (stereo partly drawn),Potency,[6],inactive
same,Potency,[2],inactive
same,outcome,[7],inactive
CC(C)C(=O)c1c(C(C)C)nn2ccccc12,Potency,[6],inactive
same,Potency,[2],inactive
same,outcome,[7],inactive
C[C@]12CC[C@@H]3c4ccc(O)cc4CC[C@H]3[C@@H]1CCC2=O,Potency,[6],inactive
same,Potency,[2],inactive
same,outcome,[7],inactive
O=C1NC(=O)[C@@]2(CCOc3ccc(F)cc32)N1,Potency,[6],inactive
same,Potency,[2],inactive
same,outcome,[7],inactive
CC(C)(C)c1onc(OCP(=O)(O)O)c1CC(N)C(=O)O (stereo not drawn),Potency,[6],inactive
same,outcome,[7],inactive
NC(N)=NCCC[C@H](N)C(=O)O,Potency,[6],inactive
same,"activity change, negative = inhibition",[2],-4.76% [at 3.83 µM]
same,outcome,[7],inactive
CN(C)CC[C@@H](c1ccc(Cl)cc1)c1ccccn1,Potency,[6],inactive
same,Potency,[2],inactive
same,outcome,[7],inactive
CCCn1cnc2c1c(=O)n(CCCCC(C)=O)c(=O)n2C,Potency,[6],inactive
same,Potency,[2],inactive
same,outcome,[7],inactive
CCN(CC)C(C)CN1c2ccccc2Sc2ccccc21 (stereo not drawn),Potency,[6],inactive
same,Potency,[2],inactive
same,outcome,[7],inactive
CC1=C(CC(=O)O)c2cc(F)ccc2/C1=C\c1ccc(S(C)=O)cc1 (stereo not drawn),Potency,[6],inactive
same,Potency,[2],inactive
same,outcome,[7],inactive
COCCOC(=O)C1=C(C)NC(C)=C(C(=O)OC/C=C/c2ccccc2)C1c1cccc([N+](=O)[O-])c1 (stereo not drawn),Potency,[6],22.4 µM (active)
same,outcome,[7],inactive
NC(=O)c1ncn([C@@H]2O[C@H](CO)[C@@H](O)[C@H]2O)n1,Potency,[6],inactive
same,Potency,[2],inactive
same,outcome,[7],inactive
Nc1cc(=O)[nH]c(N)n1,Potency,[6],inactive
same,Potency,[2],inactive
same,outcome,[7],inactive
C=Cc1c(C)c2cc3[nH]c(cc4nc(cc5nc(cc1[nH]2)C(C)=C5CCC(=O)O)C(CCC(=O)O)=C4C)c(C)c3C=C,Potency,[6],inactive
same,Potency,[2],inactive
same,outcome,[7],inactive
CC(C)NC[C@H](O)c1ccc(O)c(O)c1,Potency,[6],inactive
same,outcome,[7],inactive
CC(C)(C)[C@]1(O)CCN2C[C@H]3c4ccccc4CCc4cccc(c43)[C@@H]2C1,Potency,[6],inactive
same,outcome,[7],inactive
CC[C@H]1CN2CCc3cc(OC)c(OC)cc3[C@@H]2C[C@@H]1C[C@H]1NCCc2cc(OC)c(OC)cc21,Potency,[6],0.282 µM (active)
same,Potency,[2],0.264 µM (active)
same,outcome,[7],inactive
C[C@H]1O[C@@H](n2cc(F)c(=O)[nH]c2=O)[C@H](O)[C@@H]1O,Potency,[6],inactive
same,Potency,[2],inactive
same,outcome,[7],inactive
CCN(CC)CCNC(=O)c1c(C)[nH]c(/C=C2\C(=O)Nc3ccc(F)cc32)c1C,Potency,[6],10 µM (active)
same,Potency,[2],10.5 µM (active)
same,outcome,[7],inactive
